CD40 NFkB inh: inhibitors of CD40-induced NF-kB signaling, primary screen, BL2 cells, luciferase reporter, single point; CD40L-induced, 4 h; inhibition, % at 10 µM; 83,000 compounds, 0.94% hits; AID 1053188, 2014;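 active = mean inhibition of at least 50% with a set share of replicates also reaching that level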
Large screens that a line does not name were inactive; ! = a repeat was not active; [ ] = dose if it differs, or a comment. This excerpt belongs to a sample that is enriched for hits.

CC(=O)NS(=O)(=O)c1ccc(NC(=O)COc2cccc3c2OC(C)(C)C3)cc1	none
O=C(C(=Cc1ccccc1)CN1CCCCC1)c1ccccc1	CD40 NFkB inh 73.5
O=C(N/N=C/c1ccc[nH]1)c1ccc(O)cc1	none
COc1cccc(-c2ccc(C3[C@@H]4CN(Cc5cccc(F)c5)C[C@H]3N4)cc2)c1 (some centres undefined)	CD40 NFkB inh 60.3!
Cc1ccc2nc(NC(=O)c3ccc4c(c3)OCO4)sc2c1	none
CC=Cc1cc2c(c(=O)o1)C(=O)C(O)C(C)O2 (centres undefined)	CD40 NFkB inh 41.1
CN(C)S(=O)(=O)c1ccc(NC=O)cc1	CD40 NFkB inh 27
O=S(=O)(NCCc1nc2ccccc2[nH]1)c1ccccc1	none
N#C[C@H]1[C@H](c2ccc(C#Cc3ccccc3F)cc2)[C@@H](CO)N1C(=O)C1CCCC1	CD40 NFkB inh 56
CCS(=O)(=O)N1[C@H](C#N)[C@@H](c2ccc(C#Cc3ccccc3F)cc2)[C@@H]1CO	none
CCCSc1ncnc2sc(C)c(C)c12	none
O=c1[nH]c2ccccc2[nH]c1=O	none
CN(C)C(=O)c1cccc(-c2ccc(C3[C@H]4CNC[C@@H]3N4C(=O)Nc3cccc(Cl)c3)cc2)c1 (some centres undefined)	none
COc1ccc(/C=N/NC(=O)CC(=O)N/N=C/c2ccc(OC)cc2)cc1	none
[O-]C(=C(C(=S)Nc1cccc2ccccc12)[n+]1ccccc1)c1ccc2c(c1)OCCO2	CD40 NFkB inh 55
CN(CC(=O)Nc1cccc(F)c1)C(=O)CSc1ccc(Br)cc1	none
Cc1ccc(C(=O)Nc2nc(-c3ccco3)c(-c3ccco3)s2)o1	none
CC1Cc2ccccc2N1C(=O)c1cnsn1 (centres undefined)	none
C=CC(=O)N1C/C(=C/c2ccc(Cl)cc2)C(=O)/C(=C\c2ccc(Cl)cc2)C1	CD40 NFkB inh 92.8
CC1Cc2ccccc2N1c1ncnc(N)c1[N+](=O)[O-] (centres undefined)	CD40 NFkB inh 54
COc1ccc(C(=O)/C=C/C(=O)N(CC(=O)NC2CCCCC2)Cc2ccccc2OC)c(O)c1	none
Cn1c(SCC(=O)Nc2nc(C(C)(C)C)cs2)nnc1C1CC1	none
Cc1cnc(NC(=O)c2cc3ccccc3o2)s1	CD40 NFkB inh 56.0
O=C1N(Cc2ccccc2)CCCC12CCCN(Cc1ccccc1)C2=O	none
Cn1c(NCc2ccccc2)nc2cc(-c3cccc(C(F)(F)F)c3)sc2c1=O	none
CC(C)NC(=O)N1Cc2cc(C(=O)NC3CCC3)nc(-c3cccc(-c4cncnc4)c3)c2[C@@H]1CCO	none
CC1CC(C)C(=NNC(N)=O)C(C(O)CC2CCC(=O)NC2=O)C1 (centres undefined)	CD40 NFkB inh 56
c1ccc(Cc2noc(CN3CCN(C4CCc5ccccc5C4)CC3)n2)cc1 (centres undefined)	none
COc1ccc(NC(=O)c2cccc(Oc3ccccc3)c2)cn1	none
O=C(COC(=O)C1CCN(C(=O)c2ccc(Cl)cc2)CC1)c1ccco1	none
O=C(Nc1ccc2c(c1)CCC2)c1cccs1	none
CCC(C)Cn1cnc2c(Sc3c([N+](=O)[O-])ncn3C)nc(N)nc21 (centres undefined)	none
Cc1cc(C(F)(F)F)nn2cnnc12	none
N#C[C@@H]1[C@@H](c2ccc(C#Cc3cccc(F)c3)cc2)[C@@H](CO)N1C(=O)C1CCCC1	none
Cc1ccc(C(=O)NCCN(C)C)cc1C	none
CN(C)C(=O)[C@H]1[C@H](CO)[C@H]2Cn3c(ccc(-c4ccncc4)c3=O)[C@@H]1N2C(=O)NC1CCCC1	none
COCc1cc(=O)[nH]c(Nc2nc3ccccc3o2)n1	none
CSc1nsc(SC)c1C(=O)OCC(F)(F)F	none
N#C[C@@H]1[C@H](c2ccc(C#Cc3ccccc3F)cc2)[C@H](CO)N1C(=O)c1cccnc1	none
O=C(NCc1ccccc1)c1ccc(CN2CCOCC2)cc1	none
COC(=O)C[C@@H]1C[C@H]2c3cc(NC(=O)Nc4ccccc4)ccc3O[C@H]2[C@H](CO)O1	none
Cc1ccc(S(=O)(=O)N2C[C@@H]3N[C@H](C2)C3c2ccc(-c3ccc(C(=O)N(C)C)cc3)cc2)cc1 (some centres undefined)	none
COC(=O)c1ccccc1NC(=O)COC(=O)/C=C/c1cccs1	none
Cc1c(C(=O)NCCc2ccccc2)oc2ccc(S(=O)(=O)N3CCOCC3)cc12	none
N#C[C@@H]1[C@H](c2ccc(C#CC3CCCCC3)cc2)[C@@H](CO)N1C(=O)Nc1ccc(F)cc1	CD40 NFkB inh 77[25 µM]
CCCN1Cc2cccc(C(=O)Nc3ccc(CN4CCCC4)cc3)c2C1=O	none
O=C1c2ccccc2CCc2ccccc21	none
O=C(c1cc(F)ccc1F)C1CCCN(C(=O)CCCN2CCCCC2=O)C1 (centres undefined)	none
C[C@@H]1CN([C@@H](C)CO)C(=O)c2cc(NC(=O)CCN3CCOCC3)ccc2O[C@@H]1CN(C)Cc1ccc(C(F)(F)F)cc1	none
COC(=O)c1cccc(NC(=O)/C=C/c2cccc([N+](=O)[O-])c2)c1	none
Cn1nc(-c2ccccn2)nc2c(=O)n(C)c(=O)nc1-2	CD40 NFkB inh 101.3
CCCNC(=O)c1cc2c(c(-c3cccc(-c4cc5ccccc5o4)c3)n1)[C@H](CCO)N(C(=O)NC(C)C)C2	CD40 NFkB inh 56[25 µM]
O=C(O)c1cccc2cccnc12	none
Cc1ccc2nc(SCC(=O)Nc3ccc4[nH]c(=O)[nH]c4c3)[nH]c2c1	none
Nc1nnc(CCOc2ccc(Cl)cc2)s1	none
COC(=O)c1c(S(=O)(=O)N2CCOCC2)c(C)n(C)c1C	none
COc1ccc(S(=O)(=O)N2CCC(NC(=O)N3CCOCC3)CC2)cc1	none
CN(C)C(=O)[C@H]1[C@H](CO)[C@H]2Cn3c(cccc3=O)[C@H]2N1C(=O)C1CCC1	none
CC(C)NC(=O)N1[C@H](CO)[C@@H](c2ccc(C#CC3CCCCC3)cc2)[C@@H]1C#N	none
CCS(=O)(=O)N1[C@H](CO)[C@@H](c2ccc(C#Cc3ccccc3F)cc2)[C@@H]1C#N	CD40 NFkB inh 64.8[25 µM]
OCCN(CCO)c1nc(N2CCCCC2)c2nc(N(CCO)CCO)nc(N3CCCCC3)c2n1	none
COc1cccc(S(=O)(=O)N2C[C@@H](O)COC[C@H]3O[C@@H](CC(=O)N4CCN(c5ccccc5)CC4)CC[C@@H]32)c1	none
COc1ccc2sc(N(CCCN(C)C)C(=O)c3ccc(C(=O)c4ccccc4)cc3)nc2c1	none
CN(C(=O)COC(=O)C(Cc1ccccc1)NC(=O)c1ccccc1)c1ccccc1 (centres undefined)	none
Cc1onc(-c2ccccc2)c1C(=O)Nc1cccnc1	none
CC(C(=O)Nc1cccnc1)n1cc([N+](=O)[O-])cn1 (centres undefined)	none
CC(=NNc1ccc2ccccc2n1)c1ccccc1O	CD40 NFkB inh 96
CC(=O)Nc1ccc(C(=O)COC(=O)C2CC3CCCC(C2)C3=O)cc1 (centres undefined)	none
OC(COc1ccc(-c2ccccc2)cc1)CN1CCCCC1 (centres undefined)	none
CCC(=O)N1C[C@H](O)COC[C@@H]2O[C@@H](CC(=O)NCc3ccc(Oc4ccccc4)cc3)CC[C@H]21	none
COc1cccc(C=NNC(=O)c2ccncc2)c1O	none
O=C(N[C@@H]1CC[C@@H](CCn2cc(-c3ccccc3F)nn2)O[C@@H]1CO)c1ccc2c(c1)OCO2	none
Cc1nc2ccccc2nc(C)c1=NOCC(=O)N(c1ccccc1)C(C)C	none
Cc1ccc(NC(=O)NC2CC(=O)N(c3ccc4c(c3)OCCO4)C2)cc1C (centres undefined)	none
